Compound activity as filed in PubChem.
This is a sample that favours compounds with a hit; in the whole collection about 4% have one here.
D1 agonist: agonists of human D1 dopamine receptor | P21728 | HEK293 T-REx D1 cells, calcium flux, agonist mode | activation, % at 2 µM | hit rate 1% among 360,000; also: 0% is about no effect
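Inducible HEK293 T-REx D1 cells, force-coupled to calcium signalling, were plated at 4000 cells/well with tetracycline and held overnight at 30 C. After no-wash calcium dye loading, compound-evoked calcium rise over 180 s flagged agonists.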
D1 PAM: human D1 dopamine receptor positive modulation | AID 504651 | hit rate 0.036% among 360,000 | P21728 | potentiation, % at 10 µM | HEK293 TREx D1 cells, calcium flux, dopamine EC20 potentiation; in the data active = potentiation above about 30%; also: 0% is about no effect
TRHR ag: activates the human TRH receptor; TRHR cells, calcium flux fluo-8, FDSS agonist mode; activation, % at 2 µM; hit rate 0.18% among 360,000; AID 493084; also: 0% is about no effect
Target sequence (P34981 whole entry, looked up): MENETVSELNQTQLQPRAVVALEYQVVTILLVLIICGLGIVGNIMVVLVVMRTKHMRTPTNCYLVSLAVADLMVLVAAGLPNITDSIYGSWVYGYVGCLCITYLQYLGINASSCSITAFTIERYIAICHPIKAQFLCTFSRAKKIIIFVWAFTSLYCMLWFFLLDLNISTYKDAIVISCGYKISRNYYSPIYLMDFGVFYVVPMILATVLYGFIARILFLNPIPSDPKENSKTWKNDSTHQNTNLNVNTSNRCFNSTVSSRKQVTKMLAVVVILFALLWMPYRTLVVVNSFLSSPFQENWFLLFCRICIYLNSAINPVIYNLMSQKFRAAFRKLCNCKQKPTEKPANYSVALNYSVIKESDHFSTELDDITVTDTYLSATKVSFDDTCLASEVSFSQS
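In this calcium-flux screen, cells bearing human TRHR are dye-loaded with fluo-8, baselined for 10 cycles, then exposed to library compounds; positive kinetic calcium responses during the agonist phase mark hits, with TRH as control.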
TRHR PAM: allosterically enhances the human TRH receptor; TRHR cells, fluo-8 calcium fluorescence, EC20 TRH enhancement; hit rate 0.66% among 360,000; enhancement, % at 2 µM; AID 493056; P34981; in the data active = enhancement above about 30%; also: 0% is about no effect
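Enhancer read-out: after compound pinning and an initial kinetic agonist-mode read, an EC20 of TRH (10 nM final) was injected and fluo-8 calcium signal (Ex 480/Em 530) followed at 1 s/cycle for 100 cycles in TRHR-expressing cells.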
GRP78 ERSR act: ER stress response induction in glioma; AID 602332; U87-MG GRP78 promoter luciferase reporter, 16 h; hit rate 0.02% among 420,000; Potency, µM, inactives show at the top dose activation, hits mostly activators; active = well fitted activation curve with a large enough effect; also: potency is read from the fitted curve at half-maximal effect; series mostly up to about 76 µM; % of control where 0% means no effect; nearly all actives have a fitted effect of over 35% in size
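Stably transfected U87-MG human glioma cells carrying a GRP78-based luminescent sensor were seeded at 1000 cells/well, pin-dosed with compounds and incubated 16 h. Luciferase reagent was then added, and end-point luminescence was read after 10 min at room temperature.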
D1 antag: blocks dopamine activation of the human D1 receptor | hit rate 3.2% among 360,000 | HEK293 TREx D1 cells, calcium flux, dopamine EC80; stronger effect = lower value | activity change, negative = inhibition, % at 10 µM | P21728; in the data active = activity change below about -30%; also: % is scaled to controls: 0 for no effect and ±100 for the full control effect
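Tetracycline-induced HEK293 Trex D1 cells, force-coupled to calcium, dye-loaded; compounds added and read 180 s, then EC80 dopamine added and calcium flux tracked kinetically another 180 s.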
Starred values were filed as active, the others as inactive; x = no result given; ! = repeats disagree. Rule as the data show it, unless noted: active = activation above about 30%; inactive = the rest.

SMILES	D1 agonist	D1 PAM	TRHR ag	TRHR PAM	GRP78 ERSR act	D1 antag
COc1ccc(N(CC(=O)NC2CCCCC2)C(=O)CCC(=O)Nc2nc(C)cs2)cc1OC	0.0	0.8	0.7	0.8	-6.3%	-45.4*
CSc1ccccc1NC(=O)COC(=O)CSc1ccc(C)cc1	12.5	-4.3	-1.2	3.0	-4.3%	-19.3
O=C(/C=C/c1cn(CC(O)CN2CCOCC2)c2ccccc12)c1cccs1 (configuration not stated)	27.5	-5.3	31.5*	-0.1	x	-80.9*
Cc1cc(C)cc(-n2ccnc2SCC(=O)Nc2ccc(C)c(Cl)c2)c1	2.9	1.3	0.3	0.8	-1.8%	-39.8*
O=C(Nc1cccc(-n2cnnn2)c1)c1cc2ccccc2o1	1.5	2.9	0.8	-5.4	-0.6%	6.8
COc1ccc(NC(=O)CCS(=O)(=O)c2ccc3c(c2)CCCN3C(C)=O)cc1Cl	-0.5	-0.1	0.4	4.2	-3.8%	-17.0
CC(=C/c1ccccc1)/C=N/NC(=O)CSc1nc(C)cc(C)n1	8.6	-9.1	-0.5	3.2	-2.4%	-33.9*
COC(=O)c1ccc(COC(=O)C(NC(=O)Cc2ccccc2)C(C)C)cc1 (configuration not stated)	5.9	2.0	-0.2	24.4	0.6%	-32.4*
COc1cc(NC(=O)Cc2ccccc2)ccc1NC(=O)Cc1ccccc1	1.0	1.3	-0.1	-0.1	-5.4%	-6.2
CCOc1ccc(-c2nonc2NC(=O)c2oc3ccc(Cl)cc3c2C)cc1	1.5	3.2	0.4	-1.1	-6.2%	-31.7*
NC(=O)CC(NC(=O)Cc1ccc(Br)cc1)c1ccc(NC2CCC2)c([N+](=O)[O-])c1 (configuration not stated)	0.7	-5.7	-0.9	-6.3	-5.1%	-10.7
O=C(Cc1ccccc1)Nc1c(C(=O)N2CCN(c3ccc(F)cc3)CC2)oc2ccccc12	5.8	-1.9	-2.1	27.3	0.2%	-43.0*
COc1ccc(OC)c(C(=O)NC(CC(N)=O)c2ccc(NCCOc3ccccc3)c([N+](=O)[O-])c2)c1 (configuration not stated)	0.8	-1.5	0.1	3.7	-0.9%	-2.2
COc1cc(C(=O)n2nc(C)cc2C)ccc1O	0.2	-4.8	0.4	37.8*	-1.3%	5.4
Cc1ccc(Nc2ccc(-n3ccnc3)nn2)cc1C	-0.4	-6.8	-0.4	-2.0	3.6%	8.4
CN1CCN(S(=O)(=O)c2ccc(NC(=O)c3csc4ccccc34)cc2)CC1	2.5	-12.1	0.6	-5.8	1.7%	-44.7*
CC(=O)c1cccc(NC(=O)c2cc(-c3cccs3)on2)c1	4.7	-9.1	1.3	-0.9	1.7%	-1.1
Cc1ccc(N(CCC(=O)N2CCOCC2)S(=O)(=O)c2ccccc2)cc1	2.0	x	0.0	1.3	-2.8%	-55.4*
Cc1cccc(C(=O)NNC(=O)C(=O)NC(C)(C)C)c1	2.9	-7.2	-0.4	2.2	2.7%	12.5
CN(C)CCC1Sc2ccccc2Oc2ccccc21 (configuration not stated)	27.8	-6.0	-0.8	0.6	-5.3%	0.4
Cc1ccc(S(=O)(=O)c2c(Nc3ccccc3)sc(C(=O)c3ccc4c(c3)OCO4)c2N)cc1	64.4*	-1.0	3.2	3.0	-3.0%	2.4
CCc1ccc(-n2nc(C)c3c(C(=O)N4CCN(c5ccccc5)CC4)cc(C)nc32)cc1	1.4	-0.9	-0.2	5.9	-2.6%	-35.6*
Cc1cc(C(=O)N/N=C2\CCCC(=O)C2)c(C)o1	2.3	-5.5	-0.2	-1.6	-2.4%	-3.5
Cc1ccc(C)c(NS(=O)(=O)c2cc(C(=O)Nc3ccccc3-c3ccccc3)ccc2C)c1	9.5	-3.0	-2.5	24.5	-1.9%	1.3
Cc1ccc(-n2c(=O)c3sc4ccccc4c3n(CC(=O)NC3CCCC3)c2=O)cc1C	3.0	0.5	0.8	-6.6	-1.4%	-44.7*
SMILES	D1 agonist	D1 PAM	TRHR ag	TRHR PAM	GRP78 ERSR act	D1 antag
COc1ccc(S(=O)(=O)N2CCN(Cc3ccccc3)CC2)cc1OC	6.6	-3.7	0.1	35.3*	2.3%	-9.4
CCCN1CCc2c(sc(NC(=S)NC(=O)c3ccccc3)c2C#N)C1	45.0*	2.2	22.4	3.9	13.6%	14.2
O=C(Cc1ccc(Cl)cc1)OCc1nnc(-c2ccccc2)o1	1.5	-3.8	-0.7	1.5	-4.0%	10.9
CC(=O)Nc1ccc(S(=O)(=O)NCCSCc2ccc(Cl)cc2Cl)cc1	14.7	-6.6	-0.2	-0.9	-9.1%	-31.1*
O=C(O)CCc1ccc(-c2ccccc2)n1CC(=O)Nc1cccc(C(F)(F)F)c1	1.0	-8.9	0.3	9.2	-1.6%	-65.3*
CC(=O)c1ccc(N2CCN(C(=O)Cc3ccccc3)CC2)c(F)c1	10.7	-11.3	2.4	-5.7	-3.8%	-22.4
COc1ccccc1-c1cncnc1NCCNC(C)=O	x	x	x	x	-2.2%	x
Cc1cccc(OCC(=O)N/N=C\c2cn(C)c3ccccc23)c1	21.9	-1.1	0.3	0.7	-0.8%	-34.1*
O=C(/C=C/c1cccc([N+](=O)[O-])c1)Nc1cccc(NC(=O)c2cccs2)c1	1.5	0.2	1.1	17.7	2.9%	-46.1*
O=C(COC(=O)c1ccc(O)cc1O)N=c1sccn1Cc1ccccc1Cl	14.7	12.0	0.2	8.2	-2.4%	18.7
O=C(CSc1n[nH]c(-c2cccnc2)n1)Nc1ccc([N+](=O)[O-])cc1	1.4	-5.3	0.0	15.6	-0.3%	7.0
COc1ccc(C)cc1NC(=O)C1CCN(C(=O)c2ccco2)CC1	0.0	7.0	-0.6	-6.0	0.1%	3.4
CN(CC(=O)Nc1ccc(Cl)c(C(F)(F)F)c1)C(=O)c1ccc(OCC2CCCO2)cc1 (configuration not stated)	3.4	-19.6	1.5	5.1	-1.1%	-48.9*
Cc1cc(SCC(=O)OCC(=O)N2CCN(C(=O)c3ccco3)CC2)c(C)cc1Br	44.5*	-5.6	-0.3	-5.6	-2.0%	-18.4
Cc1c(C(=O)NCc2ccccc2CN2CCCC2)oc2ccc(F)cc12	5.5	x	0.0	0.7	-4.8%	-32.5*
O=C(NC(=S)Nc1cccc2cc(O)ccc12)c1ccco1	1.3	1.4	-0.8	0.7	-0.3%	9.1
